Experimental findings from PubChem BioAssay (NCATS) are described below.

Where “and” joins values, the source holds several entries; their conditions need not be identical. Equal entries are not always repeated. Unmarked numbers belong to inactive results. Records with an inconclusive call do not appear. Calls of active or inactive are those of the source. Unless noted, calls come from the whole dose curve; as a rule, active = well fitted curve in the direction sought with a large enough effect; inconclusive = small, poorly fitted or top-dose-only effect, or another doubt; inactive = no such curve, though single readings can be large; an effect the other way counts as inactive or inconclusive.

Experiment [1] is described as follows: Cell Viability - HepG2 (AID 433; calls by dose curve;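 note: potency is the fitted concentration of half-maximal effect; cells exposed to compound for 40 hours; potency for ATP loss meaning cytotoxicity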). The following applies: qHTS. A digest of the protocol: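 HepG2 hepatocellular carcinoma cells (1500/well) were treated with compounds for 40 h at 37 °C in complete medium; intracellular ATP was read by CellTiter-Glo luminescence. Data were normalized to DMSO and 100 uM tamoxifen, and AC50 came from Hill fits.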
Experiment [2] in a line: Cell Viability - SH-SY5Y (AID 544).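 Note: cells exposed to compound for 40 hours; nearly all actives have a fitted effect of over 55% in size.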 The note with it: SH-SY5Y neuroblastoma cell viability; viability change, negative = cytotoxic: at 92.2 µM (top of the series). A digest of the protocol:
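Cytotoxicity measured via ATP-dependent luciferase luminescence (CellTiter-Glo) following 40 h, 37 °C exposure of 1500 SH-SY5Y cells per well. Concentration-response data were fitted with the standard Hill equation to give AC50.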

Experiment [3] can be described thus: Cellular Toxicity (caspase-3) HepG2 (AID 654).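 Note: cells exposed to compound for 16 hours before reading; 0% = DMSO alone and 100% = caspase signal from 100 µM tamoxifen.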 The note with it: HepG2 caspase-3 activation, luminescence, 0% = DMSO only, 100% = tamoxifen; series mostly up to 92.2 µM. The essentials: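 Caspase 3/7 activation is measured as a luminescence increase (aminoluciferin substrate) after 16 h compound exposure of human hepatocarcinoma HepG2 cells. AC50 values are Hill fits, scaled between DMSO baseline and 100 uM tamoxifen stimulation.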

Experiment [4] is described as follows: Cellular Toxicity (caspase-3) HUV-EC-C (AID 656). The note with it: HUV-EC-C cells, caspase-3 activation (apoptosis), vehicle = 0, 100 µM tamoxifen = 100%; series mostly up to 92.2 µM. The essentials:
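HUV-EC-C endothelial cells, 1000/well, were pre-incubated 5 hr at 37°C, then exposed to compounds for 16 hr at 37°C. Caspase-Glo 3/7 luminescence was read after 20 min at room temperature. AC50 came from Hill fits, normalized to DMSO and 100 uM tamoxifen.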

A short description of experiment [5]: Cellular Toxicity (caspase-3) Mesangial (AID 660).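 Note: combined caspase 3 and 7 activity read by Caspase-Glo luminescence; cells exposed to compound for 16 h before the caspase read.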 The following applies: mesangial cells, normalized: DMSO 0%, 100 µM tamoxifen 100%; series mostly up to 91.7 µM. The essentials:
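Caspase 3/7 activation measured by Caspase-Glo 3/7 luminescence (20 min, room temperature) following 16 h exposure of mesangial cells (1000/well); AC50 from Hill-equation fit, normalized to DMSO and 100 uM tamoxifen.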

Experiment [6] in a line: Cellular Toxicity (caspase-3) SK-N-SH (AID 661).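 Note: 0% = DMSO basal and 100% = 10 µM staurosporine.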 The note with it: SK-N-SH caspase-3 activation, qHTS; series mostly up to 91.7 µM. The essentials:
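Caspase 3/7 activation was read by luminogenic substrate cleavage after 16 hour treatment of SK-N-SH cells. Signal was scaled between DMSO and 10 uM staurosporine, and concentration-response data were fitted with the Hill equation for AC50.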
(Quantitative high-throughput screening tests each substance at several concentrations.)

Experiment [7] is described as follows: Cellular Toxicity (caspase-3) Hek293 (AID 664).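 Note: cells exposed to compound for 16 h at 37 °C before readout.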 The following applies: HEK293 caspase-3 activation, DMSO = 0%, 100 µM tamoxifen = 100%; at 92.2 µM (top of the series). The essentials: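 Concentration-response qHTS: caspase 3/7 activation measured by luminescent aminoluciferin substrate cleavage after 16 h compound exposure of Hek 293 cells. AC50 from Hill equation, with DMSO as basal and 100 uM tamoxifen as 100%.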

Experiment [8] in a line: Cellular Toxicity (caspase-3) NIH 3T3 (AID 666).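 Note: caspase signal read after 16 h compound exposure.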 The note with it: NIH 3T3 caspase-3 activation, apoptosis/toxicity; series mostly up to 92.2 µM. A digest of the protocol:
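Caspase-Glo 3/7 luminescence reported caspase activation in 1000 NIH 3T3 cells/well after 16 h compound exposure at 37 C. DMSO set basal and 100 uM tamoxifen set 100% stimulation; concentration-response modeled with the Hill equation for AC50.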

A short description of experiment [9]: Cell Viability - LYMP2-023 (AID 975).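 Note: cellular ATP measured by luciferase luminescence as viability proxy; cells exposed to compound for 24 hours at 37 °C; plate controls were DMSO only for no effect and 92 µM tetraoctylammonium bromide control for full effect; nearly all actives have a fitted effect of over 55% in size.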 The following applies: LYMP2-023 lymphoblastoid cell viability; series mostly up to 92.2 µM. The essentials: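 Intracellular ATP, read by CellTiter-Glo luminescence, reports viability after 24 hr compound exposure at 37 C. 2500 lymphoblastoid cells/well (LYMP2-023) seeded 5 hr beforehand; Hill fits give AC50; positive control tetraoctylammonium bromide.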

The nature of experiment [10]: Cell Viability - LYMP2-014 (AID 983).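 Note: plate controls were DMSO only for no effect and 92 µM tetraoctylammonium bromide for full effect; nearly all actives have a fitted effect of over 50% in size.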 The note with it: LYMP2-014 lymphoblastoid cells, viability qHTS; series mostly up to 92.2 µM. The essentials:
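Intracellular ATP loss, read by luciferase luminescence, measures acute cytotoxicity after 24 h compound exposure of lymphoblastoid LYMP2-014 cells (2500/well, 37 C). Concentration-response data fitted to the Hill equation for AC50.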

A short description of experiment [11]: Cell Viability - LYMP2-026 (AID 989). Note: % is set by controls: 0 for no effect and ±100 for the full control effect; nearly all actives have a fitted effect of over 50% in size. The note with it: LYMP2-026 lymphoblastoid cell viability, qHTS; series mostly up to 92.2 µM. A digest of the protocol: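 Cytotoxicity read as ATP-dependent luminescence (CellTiter-Glo, 30 min room temperature) after 24 h compound treatment at 37 C. LYMP2-026 lymphoblastoid line seeded at 2500 cells/well; AC50 derived by standard Hill equation.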

Experiment [12] addresses Peroxisome proliferator-activated receptor delta (Homo sapiens) (UniProt Q03181). Description: qHTS assay for small molecule agonists of peroxisome proliferator-activated receptor delta signaling (AID 588534; calls by dose curve;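 note: 0% = DMSO basal wells and 100% = positive control agonist at 10 µM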). The following applies: HEK293T PPARdelta-UAS-bla, beta-lactamase ratio, 18 h; series mostly up to 76.7 µM. A digest of the protocol: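 Agonist-mode beta-lactamase reporter readout (CCF4 dye, 2 h at RT) after 18 h at 37 °C exposure to a titration; Hill-equation fitting gave EC50 and maximal response.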

In experiment [13] the target is Vitamin D3 receptor (Homo sapiens) (UniProt P11473). The experiment in a line: qHTS assay for small molecule antagonists of vitamin D receptor signaling (AID 588541; calls by dose curve;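 note: receptor activated by calcitriol during compound treatment; % is set by controls: 0 for no effect and ±100 for the full control effect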). The note with it: HEK293T VDR-UAS-bla, beta-lactamase ratio, antagonist mode; series mostly up to 76.7 µM. A digest of the protocol: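 VDR-UAS-bla HEK293T cells (2000/well, 2% charcoal-stripped FBS) were treated with titrated compounds plus 1-alpha,25-dihydroxyvitamin D3 (50 nM or 3 nM final) for 16 h at 37 C. CCF4 beta-lactamase fluorescence was read; Hill fits gave IC50.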
Vitamin D3 receptor (Homo sapiens), sequence (P11473 whole entry, looked up): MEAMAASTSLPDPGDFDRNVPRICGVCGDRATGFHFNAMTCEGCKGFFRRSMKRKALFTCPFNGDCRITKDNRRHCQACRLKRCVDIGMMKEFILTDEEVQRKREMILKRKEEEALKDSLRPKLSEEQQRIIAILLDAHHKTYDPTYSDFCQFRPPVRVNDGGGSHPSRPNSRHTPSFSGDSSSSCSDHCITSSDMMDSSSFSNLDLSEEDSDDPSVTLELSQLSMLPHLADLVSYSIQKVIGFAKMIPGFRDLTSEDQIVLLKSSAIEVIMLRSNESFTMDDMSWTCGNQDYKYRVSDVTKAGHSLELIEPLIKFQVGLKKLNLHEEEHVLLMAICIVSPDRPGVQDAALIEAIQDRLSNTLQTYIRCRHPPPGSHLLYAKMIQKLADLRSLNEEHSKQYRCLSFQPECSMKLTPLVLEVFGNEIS

Experiment [14] has the same target. Description: qHTS assay for small molecule agonists of vitamin D receptor signaling (AID 588543; calls by dose curve;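 note: 0% = DMSO basal and 100% = reference agonist control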). The following applies: HEK293T VDR-UAS-bla, beta-lactamase ratio, 16 h; series mostly up to 76.8 µM. A digest of the protocol: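 GeneBLAzer VDR-UAS-bla HEK293T cells in 2% charcoal-stripped FBS medium were dosed with compound titrations for 16 h at 37 °C; CCF4 β-lactamase readout (405 nm ex, 460/530 nm em). EC50 and efficacy from Hill fits, normalized to 50 nM calcitriol (100%) and DMSO (0%).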

Experiment [15] is described as follows: qHTS assay for small molecule activators of the p53 signaling pathway (AID 651743; active = well fitted activation curve with a large enough effect in the signal ratio, not every such curve was filed as active; the % refers to the signal ratio; note: % of control where 0% means no effect). The note with it: HCT-116 p53RE-bla, beta-lactamase FRET ratio, 16 h; activation: active compounds read high. The essentials:
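Agonist-mode quantitative HTS in HCT-116 cells carrying a p53-response-element beta-lactamase reporter; 16 h compound treatment at 37 C, then FRET substrate loading for 2 h at room temperature and fluorescence read.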

The nature of experiment [16]: qHTS assay for small molecule disruptors of the mitochondrial membrane potential - 1 hr assay (AID 651754; calls by dose curve; note: nearly all actives have a fitted effect of over 35% in size; note: potency is the fitted concentration of half-maximal effect). The following applies: series mostly up to 92.2 µM. A digest of the protocol: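 Mitochondrial potential in living HepG2 cells after 1 hr compound treatment at 37C was read with Mito-MPS dye added for a further 30 min. Red aggregate and green monomer fluorescence were measured; loss of potential leaves dye as cytoplasmic monomers.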

Experiment [17] addresses Nuclear receptor ROR-gamma (Homo sapiens) (UniProt P51449). The experiment in a line: qHTS assay for small molecule antagonists of the retinoid-related orphan receptor gamma (ROR-gamma) signaling pathway (AID 651802).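 Note: CHO cells with doxycycline-induced ROR-gamma expression; luciferase reporter luminescence driven by ROR response element; % is set by controls: 0 for no effect and ±100 for the full control effect; nearly all actives have a fitted effect of over 60% in size.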 The following applies: ROR-gamma antagonist cell reporter assay; series mostly up to 92.2 µM. The essentials: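 Luminescence (One-Glo, 30 min RT) measured 16 h after compound addition and doxycycline induction at 37C. Reporter: RORE-luciferase under TET-inducible ROR-gamma in CHO cells.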

A short description of experiment [18]: qHTS assay for small molecule agonists of the antioxidant response element (ARE) signaling pathway measured by Nrf2-dependant transcriptional activity - cell viability counter screen (AID 720653; active = well fitted curve in the direction sought with a large enough effect in the repeat runs; an effect the other way counts as inactive or inconclusive; note: % is set by controls: 0 for no effect and ±100 for the full control effect). The following applies: ARE-bla HepG2 viability, CellTiter-Glo ATP luminescence, 16 h; active compounds read low. The essentials: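 ARE-bla HepG2 cells (2,000/well) rested 5 hrs at 37C/5% CO2, then exposed to compounds in DMSO for 16 hrs. Viability was read in the same wells as intracellular ATP by luminescence, 30 min at room temperature after reagent addition.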

A short description of experiment [19]: Cell Viability - Mesenchymal (AID 546).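 Note: cells exposed to compound for 40 hours before reading.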 The following applies: mesenchymal cells viability, qHTS; series mostly up to 91.7 µM. The essentials:
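In this qHTS cytotoxicity format, glomerulus-derived human mesenchymal kidney cells received compound for 40 hr, then luciferase-based ATP quantitation. Concentration-response data were fitted with the Hill equation.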

For experiment [20], the target named is Voltage-gated inwardly rectifying potassium channel KCNH2 (Homo sapiens) (UniProt Q12809). The experiment in a line: qHTS Assay for Small Molecule Inhibitors of the Human hERG Channel Activity (AID 588834).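 Note: lower thallium flux fluorescence means stronger hERG block; nearly all actives have a fitted effect of over 50% in size.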 Note: potency is the fitted concentration of half-maximal effect. The note with it: U2OS BacMam hERG, FluxOR thallium flux fluorescence; series mostly up to 92.2 µM. The essentials:
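In hERG-transduced U2OS cells, dye-loaded for 1 hr at room temperature in dark, test compounds incubated 10 min at 37 °C before thallium stimulation. AC50 values derived by Hill modelling of concentration-response.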

Voltage-gated inwardly rectifying potassium channel KCNH2 (Homo sapiens), sequence (Q12809 whole entry, looked up): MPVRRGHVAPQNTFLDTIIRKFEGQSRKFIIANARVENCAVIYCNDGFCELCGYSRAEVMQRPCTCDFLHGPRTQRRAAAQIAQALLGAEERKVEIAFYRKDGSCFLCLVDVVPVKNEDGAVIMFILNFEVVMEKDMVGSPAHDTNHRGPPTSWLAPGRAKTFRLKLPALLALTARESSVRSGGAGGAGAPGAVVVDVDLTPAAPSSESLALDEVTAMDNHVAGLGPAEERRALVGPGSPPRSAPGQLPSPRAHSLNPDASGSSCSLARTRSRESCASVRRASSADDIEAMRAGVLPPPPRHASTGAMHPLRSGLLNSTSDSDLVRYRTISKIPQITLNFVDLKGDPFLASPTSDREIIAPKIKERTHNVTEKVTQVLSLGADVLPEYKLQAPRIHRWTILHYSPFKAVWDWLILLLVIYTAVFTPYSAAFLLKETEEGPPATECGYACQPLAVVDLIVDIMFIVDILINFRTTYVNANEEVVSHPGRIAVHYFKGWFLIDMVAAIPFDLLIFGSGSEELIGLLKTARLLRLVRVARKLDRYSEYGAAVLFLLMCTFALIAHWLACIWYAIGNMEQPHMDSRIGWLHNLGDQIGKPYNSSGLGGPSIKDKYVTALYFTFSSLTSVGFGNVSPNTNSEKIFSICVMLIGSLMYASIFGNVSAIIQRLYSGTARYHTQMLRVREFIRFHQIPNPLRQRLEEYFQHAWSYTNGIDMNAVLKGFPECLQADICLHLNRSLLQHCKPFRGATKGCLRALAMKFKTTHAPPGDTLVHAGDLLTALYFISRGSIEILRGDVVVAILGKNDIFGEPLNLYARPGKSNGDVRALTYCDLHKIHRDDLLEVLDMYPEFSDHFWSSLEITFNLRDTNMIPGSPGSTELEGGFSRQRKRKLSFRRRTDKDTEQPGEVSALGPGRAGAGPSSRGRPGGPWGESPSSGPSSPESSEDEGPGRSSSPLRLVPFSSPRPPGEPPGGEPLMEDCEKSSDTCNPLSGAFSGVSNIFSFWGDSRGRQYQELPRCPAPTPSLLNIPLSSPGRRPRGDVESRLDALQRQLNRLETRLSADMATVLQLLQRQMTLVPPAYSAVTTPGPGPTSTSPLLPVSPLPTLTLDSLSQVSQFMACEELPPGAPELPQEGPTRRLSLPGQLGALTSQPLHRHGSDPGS
Peroxisome proliferator-activated receptor delta (Homo sapiens), sequence (Q03181 whole entry, looked up): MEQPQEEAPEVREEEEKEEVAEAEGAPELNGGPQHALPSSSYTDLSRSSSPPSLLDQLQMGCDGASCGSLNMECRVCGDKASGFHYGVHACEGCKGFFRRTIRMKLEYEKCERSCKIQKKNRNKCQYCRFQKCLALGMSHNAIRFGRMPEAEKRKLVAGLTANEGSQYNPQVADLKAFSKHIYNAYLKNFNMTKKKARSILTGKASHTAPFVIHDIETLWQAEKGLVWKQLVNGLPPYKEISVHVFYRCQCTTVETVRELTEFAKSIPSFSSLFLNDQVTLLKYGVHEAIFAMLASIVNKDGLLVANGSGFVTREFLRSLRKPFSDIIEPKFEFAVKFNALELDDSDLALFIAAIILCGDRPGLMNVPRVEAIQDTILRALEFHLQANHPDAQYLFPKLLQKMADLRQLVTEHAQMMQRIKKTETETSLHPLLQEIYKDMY
Nuclear receptor ROR-gamma (Homo sapiens), sequence (P51449 whole entry, looked up): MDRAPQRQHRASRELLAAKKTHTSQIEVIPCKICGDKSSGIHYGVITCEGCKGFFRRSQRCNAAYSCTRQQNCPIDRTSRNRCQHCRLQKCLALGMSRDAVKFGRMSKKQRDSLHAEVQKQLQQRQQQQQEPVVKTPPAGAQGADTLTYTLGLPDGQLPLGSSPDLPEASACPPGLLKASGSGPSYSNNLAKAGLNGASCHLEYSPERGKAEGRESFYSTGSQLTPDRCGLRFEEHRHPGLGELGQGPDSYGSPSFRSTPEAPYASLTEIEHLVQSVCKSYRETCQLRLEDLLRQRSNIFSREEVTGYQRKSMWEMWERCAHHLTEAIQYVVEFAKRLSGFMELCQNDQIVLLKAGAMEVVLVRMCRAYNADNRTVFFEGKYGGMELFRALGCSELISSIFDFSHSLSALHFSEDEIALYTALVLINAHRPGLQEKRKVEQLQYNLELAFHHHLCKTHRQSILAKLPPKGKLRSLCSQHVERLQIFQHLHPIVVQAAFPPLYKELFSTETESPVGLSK

Take `Clc1ccc(C(Cl)(Cl)Cl)c(Cl)c1`: the Potency in experiment [1] was above 92 µM. Further, the Potency result in experiment [2], in [6], in experiment [8], in [9], in [10] and in experiment [11] was “inactive” each time. The Potency entry in [16] and in [17] was “inactive” throughout. Also, the compound was classed as inactive in [3], in experiment [4], in experiment [5], in [12], in experiment [13] and in experiment [14]. Moreover, the caspase-3 activation in experiment [7] was 0.186%. Besides, the activation in experiment [15] is -0.0334%. Further, in experiment [18], the max response was -1.74%.
Turning to `CCOP(=S)(OCC)SCCSCC`, the Potency entry in experiment [2], in experiment [19], in experiment [8], in [9], in experiment [10] and in experiment [11] was “inactive” each time. The Potency entry in [16] and in [17] was “inactive” in each case. Besides, the compound was called inactive in [5] and in experiment [12]. The caspase-3 activation in [7] is 0.951%. Besides, the activation in [15] was -1.38% and -6.24%. In addition, in experiment [18], the max response was -4.12% and 4.55%.
Regarding `Cc1ccc(OP(=O)(Oc2ccc(C)cc2)Oc2ccc(C)cc2)cc1`, the Potency in experiment [1] was above 92 µM; in [20], 20 µM (active); in experiment [16], 9.44 µM (active). For the same compound, the Potency entry in [2], in experiment [19], in experiment [6], in [8] and in experiment [10] was “inactive” each time. Besides, the call in experiment [3], in [4], in experiment [5], in experiment [12], in experiment [13] and in experiment [14] was inactive. Also, in [7], the caspase-3 activation was 2.34%. Moreover, the activation in experiment [15] was 0.798% and -5.64%.
Take `CCCBr`: the Potency in experiment [1] is above 92 µM. Moreover, the Potency result in experiment [2], in experiment [6], in experiment [9], in experiment [10], in experiment [11] and in experiment [20] was “inactive” each time. The Potency entry in experiment [16] and in experiment [17] was “inactive” each time. Also, the call in [3], in experiment [4], in experiment [5], in experiment [13] and in experiment [14] was inactive. Further, the caspase-3 activation in [7] was 2.6%. Moreover, the activation in experiment [15] is -0.771%. Moreover, in experiment [18], the max response was -3.32%.
Turning to `Cc1ccccc1[N+](=O)[O-]`, the Potency entry in experiment [2], in experiment [19], in experiment [6], in [8], in experiment [9] and in experiment [10] was “inactive” in each case. The Potency result in experiment [11], in [20] and in experiment [17] was “inactive” in each case. In addition, the result in [3], in [5], in [12], in experiment [13] and in [14] was inactive. Also, the caspase-3 activation in experiment [7] is -0.618%. For the same compound, the activation in experiment [15] was 1.69%.
Take `C=CCO`: the Potency entry in [2], in experiment [19], in [9], in experiment [10], in [11] and in [20] was “inactive” in each case. Moreover, in experiment [16], the Potency result was “inactive”. For the same compound, the result in experiment [3], in experiment [4], in experiment [5] and in [12] was inactive. Also, the caspase-3 activation in experiment [7] was 0.437%. Further, the activation in experiment [15] was -1.01%. Further, the max response in experiment [18] was 1.93%.
Regarding `ClC(Cl)C(Cl)Cl`, the Potency in experiment [1] is above 92 µM. Further, the Potency result in experiment [2], in experiment [19], in [8], in [9], in experiment [10] and in experiment [11] was “inactive” each time. Besides, the Potency result in [20] and in experiment [16] was “inactive” in each case. The outcome in experiment [3], in [4], in experiment [5], in experiment [13] and in [14] was inactive. Moreover, the activation in [15] was -4.56%. Moreover, in experiment [18], the max response was -4.41%.
